Source: PubChem
Most compounds without a hit are left out; they make up all but 1.5% or so of the library.
RTF Ca sens act = cardiac RTF calcium sensitization. activation, % at 7.2 µM. 340,000 compounds, 0.24% hits. IANBD-labeled TnC RTF fluorescence at EC20 calcium; 0% EC20 calcium, 100% full calcium;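 active = activation above the mean over all tested compounds plus 3 SD, cut at about 30% in these data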;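 also: rise in fluorescence read as greater calcium sensitivity of cardiac thin filaments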
CRFBP-R2 block = blocks CRF-induced signaling of the CRF-BP/CRF-R2 complex. HEK293 CRF-R2/CRF-BP, CRF-induced calcium fluorescence. inhibition, % at 11.8 µM. 350,000 compounds, 0.59% hits;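 active = inhibition of the ligand-induced calcium signal above about 50% at the single tested concentration, limit read from the data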
IDE cell activ = activators of human insulin-degrading enzyme in cells | P14735 | HEK cells, FAbeta-B cleavage, fluorescence polarization; 0% vehicle, 100% cell-free pure enzyme wells | activation, % at 5.96 µM | 340,000 compounds, 0.073% hits;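 active = activation above the mean of all tested compounds plus 3 SD, set per screening campaign, cut at about 17% in these data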
IDE cell inh = cellular human IDE inhibition; P14735; HEK cells, FAbetaB cleavage, fluorescence polarization; inhibition, % at 5.59 µM; 320,000 compounds, 0.41% hits;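 active = percent inhibition above the average of all tested compounds plus 3 SD, set per screening campaign, cut at about 16% in these data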;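 also: IDE supplied by intact live HEK cells; FP after avidin binding of uncleaved biotin substrate so inhibition keeps polarization high; 0% = DMSO wells and 100% = 60 µM reference IDE inhibitor Ii1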
Cardiac RTF inh = cardiac RTF calcium desensitization | AID 493244 | IANBD-labeled cardiac RTF, Ca2+ fluorescence | 340,000 compounds, 0.12% hits | inhibition, % at 7.15 µM;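 active = inhibition above the mean inhibition of all tested compounds plus 3 SD, cut at about 17% in these data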;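 also: assay run at fixed EC70 calcium of 1.6 mM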
CRFR2-BP ag = agonists of human CRF-binding protein/CRF-R2 receptor complex; HEK293 CRF-R2/CRF-BP, calcium dye fluorescence (FLIPR); percent of saturating CRF peptide response; activation, % at 13.2 µM; 350,000 compounds, 0.46% hits;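 active = activation of at least 50%, plus an integration ratio under a set limit after plate pattern correction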;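 also: plate controls were neutral control wells without compound for no effect and CRF at EC100 for full effect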
* marks the source's active call; other numbers are inactive results.

Results for COc1ccc(NC(=O)NS(=O)(=O)c2ccc(C)cc2)cn1 ?
RTF Ca sens act: 347.7*; CRFBP-R2 block: -8.1; IDE cell activ: 30.1*; Cardiac RTF inh: -490.8; CRFR2-BP ag: 2.7

Results for O=c1oc2c(CN3CCOCC3)c(O)ccc2c2c1CCC2 ?
RTF Ca sens act: -2.0; CRFBP-R2 block: 10.8; IDE cell activ: -1.5; IDE cell inh: 1.9; Cardiac RTF inh: 0.0; CRFR2-BP ag: -0.9

Results for C[C@@H]1CC=C[C@@H]2[C@H]1C(=O)N(Cc1ccccc1)[C@H]2c1cccc(Br)c1 ?
RTF Ca sens act: -5.3; CRFBP-R2 block: 71.5*; IDE cell activ: 6.4; Cardiac RTF inh: -2.9; CRFR2-BP ag: -1.3

How did Cc1nc(-c2ccccc2)sc1-c1n[nH]c(=S)n1C do in these assays?
RTF Ca sens act: -2.3; CRFBP-R2 block: 4.9; IDE cell activ: 0.7; IDE cell inh: 5.2; Cardiac RTF inh: -8.9; CRFR2-BP ag: -2.9

How did Cc1cc(C(C)(C)C)cc(C)c1S(=O)(=O)N1CCN(C(=O)c2cc([N+](=O)[O-])c[nH]c2=O)CC1 do in these assays?
RTF Ca sens act: -5.0; CRFBP-R2 block: 13.3; IDE cell activ: 3.9; IDE cell inh: 1.7; Cardiac RTF inh: 3.7; CRFR2-BP ag: 0.1

How did Cc1[nH]c(=O)c(C#N)cc1-c1csc(-c2ccccc2)n1 do in these assays?
RTF Ca sens act: -4.5; CRFBP-R2 block: 51.0*; IDE cell activ: -3.5; IDE cell inh: 7.9; Cardiac RTF inh: -5.2; CRFR2-BP ag: -5.6

Results for CCN(CC)CCOc1nc(C)nc2c1oc1ccccc12 ?
RTF Ca sens act: 4.8; CRFBP-R2 block: 17.5; IDE cell activ: -0.2; IDE cell inh: -3.6; Cardiac RTF inh: -5.8; CRFR2-BP ag: -1.1

Results for CCc1ccc(/C=C2/SC(N3CCOCC3)=NC2=O)cc1 ?
RTF Ca sens act: 2.5; CRFBP-R2 block: -4.5; IDE cell activ: -0.6; IDE cell inh: -1.1; Cardiac RTF inh: -5.4; CRFR2-BP ag: 1.0

Results for COc1ccc(C(C)=NNS(=O)(=O)c2ccc(C)cc2)cc1OC ?
CRFBP-R2 block: 38.7; CRFR2-BP ag: 5.9

Results for COc1ccccc1CCNC(=O)CCn1nc(C)c2c(C)n(-c3ccccc3)nc2c1=O ?
RTF Ca sens act: -2.5; CRFBP-R2 block: 76.2*; IDE cell activ: 4.2; IDE cell inh: -1.3; Cardiac RTF inh: -12.4; CRFR2-BP ag: -0.2

Results for CCC(=O)OCc1c(C(F)(F)F)nn(C)c1Sc1ccc(F)cc1 ?
RTF Ca sens act: -0.1; CRFBP-R2 block: 51.1*; IDE cell activ: 2.3; IDE cell inh: 3.9; Cardiac RTF inh: -1.1; CRFR2-BP ag: 0.5

How did COc1cccc(NC(=S)NC(Cc2ccccc2)c2ccccc2)c1 (centres undefined) do in these assays?
CRFBP-R2 block: 84.4*; CRFR2-BP ag: -0.4

What do the screens show for `COc1ccc(C(=O)NCCS(=O)(=O)N(C)C2CCCCC2)cc1`?
RTF Ca sens act: 4.2; CRFBP-R2 block: 50.6*; IDE cell activ: -2.4; IDE cell inh: 3.4; Cardiac RTF inh: 3.5; CRFR2-BP ag: 37.1

How did CSc1nnc(-c2sc(-c3ccccc3)nc2C)n1C do in these assays?
RTF Ca sens act: -1.6; CRFBP-R2 block: 55.3*; IDE cell activ: 5.7; IDE cell inh: 1.9; Cardiac RTF inh: 4.6; CRFR2-BP ag: 0.1

What do the screens show for `CCCc1nn2c(=O)cc(CSCC(=O)Nc3cccc(OC)c3)nc2s1`?
RTF Ca sens act: 1.8; CRFBP-R2 block: 8.8; IDE cell activ: 10.0; IDE cell inh: 3.7; Cardiac RTF inh: -5.4; CRFR2-BP ag: -0.8

Results for O=C1c2cccc3c([N+](=O)[O-])ccc(c23)C(=O)N1c1ccc(Cl)cn1 ?
RTF Ca sens act: 11.5; CRFBP-R2 block: 91.2*; IDE cell activ: -13.7; IDE cell inh: 13.7; Cardiac RTF inh: -24.4; CRFR2-BP ag: 18.7

Results for C#CCOCCOCCOCCNc1nc(N2CCN(C(=O)CCCCCCCCCCNC(=O)Cn3cc(C[C@@H](C)O)nn3)CC2)nc(N2CCN(C(=O)CCCCCCCCCCNC(=O)[C@H](CCCN=C(N)N)n3cc(C[C@@H](C)CC)nn3)CC2)n1 ?
RTF Ca sens act: 1.7; CRFBP-R2 block: -1.5; IDE cell activ: 35.2*; IDE cell inh: 7.9; Cardiac RTF inh: -6.5; CRFR2-BP ag: -0.3
